# From PubChem BioAssay
# Where “and” joins values, the source holds several entries; their conditions need not be identical. Equal entries are not always repeated. Calls of active or inactive are those of the source.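 Rule for the calls, unless noted: active = mean z-score across replicates of 1.96 or higher in either the MELAS or the Rieske mutant cell line; inactive = the rest.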
# How the values were obtained:
# [1] = compounds altering viability of human ES cells (AID 493140; call rule not given here;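 note: cells exposed to compounds for four days before counting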); settings: human embryonic stem cell survival screen; stronger effect = higher value
# [2] = P. berghei load reduction in hepatocytes – cell-based, HepG2, luciferase luminescence, HepG2 viability, primary screen (AID 624349; in the data active = parasite load remaining mostly below about 12%, no sharp cut-off; inactive = mostly above about 10%;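 note: 100% = mean of DMSO negative control wells on the same plate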); settings: P. berghei liver stage in HepG2, luciferase luminescence, concentration not given here; parasite load remaining: stronger effect = lower value; viability: measured here: HepG2 viability without parasites
# [3] = Wnt pathway potentiators raising nuclear beta-catenin – imaging, WNT3A-conditioned medium, mouse C2C12, NPC library, primary screen (AID 1117326; in the data active = nuclear beta-catenin stimulation mostly above about 4.2%, no sharp cut-off; inactive = mostly below about 10%); settings: stronger effect = higher value
# [4] = stimulators of insulin release from INS-1E, primary screen, cell-based, 5 mM glucose, NPC library (AID 1117329;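 active = compound raises insulin release from rat beta cells at 5 mM glucose, no numeric limit stated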); settings: rat INS-1E insulin secretion, at 10 µM, stronger effect = higher value
# [5] = growth inhibition of GSK3B-pretreated HCT116 cells – cell-based, CellTiter-Glo, 0.2 to 20 µM (AID 1117336;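 active = compounds lowering colon cancer cell viability after pretreatment blocking the GSK3B kinase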); settings: HCT116 viability after GSK3B inhibitor, at 20 µM, stronger effect = higher value
# [6] = inhibition of endothelial tube formation, primary screen, imaging, VEGF stimulated, CD31 staining, tube area, NPC library (AID 1117340;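 active = compound that reduces growth-factor-driven endothelial tube area in a mixed cell culture, no cutoff stated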); settings: VEGF-stimulated ADSC/ECFC co-culture, at 10 µM, stronger effect = higher value
# [7] = GLP1 release stimulators, primary, NCI-H716, NPC library (AID 1117341;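 active = compound raises GLP1 secretion from the human gut endocrine cells, with no numeric limit stated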); settings: NCI-H716 cells, at 10 µM, stronger effect = higher value
# [8] = HCT116 colon cancer cell growth inhibition, primary screen, CellTiter-Glo luminescence, NPC library (AID 1117342;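 active = compounds that lower survival of HCT116 colon cancer cells in the luminescence readout, no numeric limit stated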); settings: at 20 µM (top of the series)
# [9] = reduced SW480 viability measured with CellTiter-Glo, NPC library, primary (AID 1117343;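 active = compounds that lower viability of the colon cancer cells in the luminescence readout, with no numeric limit stated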); settings: CellTiter-Glo luminescence; at 20 µM (top of the series) unless noted
# [10] = NPC library primary testing for decreased DLD-1 cell viability via CellTiter-Glo (AID 1117346;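 active = compounds that lower survival of DLD-1 colon cancer cells in the luminescence readout, no cutoff given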); settings: DLD-1 viability, CellTiter-Glo luminescence; at 20 µM (top of the series)
# [11] = EMT-state selective cytotoxicity in co-culture – imaging, PC-3E GFP, TEM4-18 mCherry, primary screen (AID 1345086;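 active = compounds killing one labelled cell type while sparing the other, by normalised counts and ratio limits, not self-fluorescent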;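 for all read-outs here: cells exposed to compound for 72 h before imaging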;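 for red/green cell ratio (normalised): normalised mesenchymal count divided by normalised epithelial count so high means epithelial killing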); settings: PC-3E GFP / TEM4-18 mCherry co-culture, imaging cell counts, at 1 µM; for red/green cell ratio (normalised): actives lie on both sides, counts scaled to control wells, 1 = unselective
# [12] = MELAS cybrid and Rieske KO viability enhancers – cell-based, MELAS cybrids, Rieske KO mouse fibroblasts, CellTiter-Glo, primary screen (AID 1508586); settings: low glucose;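 note: z relative to plate mean and SD of compound and empty wells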
# [13] = target: NAD(+) hydrolase SARM1 (Homo sapiens) (UniProt Q6SZW1); assay: blocking NAD cleavage by SARM1 SAM-TIR – cell lysate, NAD-Glo luminescence (AID 1508614;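 active = compound whose remaining NAD level is above about 45 nM, limit read from the data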;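 note: higher remaining NAD means stronger inhibition of SARM1 NADase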); settings: SAM-TIR HEK293T lysate NADase, at 1 µM, stronger effect = higher value
# [14] = growth inhibition, single agent or in combination, cell-based, chromothripsis tumors, cisplatin or BGB combos (AID 1671449; in the data active = inhibition above about 80%;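 note: cells exposed for 96 hours; 0% = vehicle DMSO and 100% = killing by high DMSO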); settings: LFS_MB_P medulloblastoma cells
# [15] = growth inhibition, single agent and combos, cell-based, chromothripsis tumors, cisplatin or BGB combos (AID 1671450; in the data active = inhibition above about 80%;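 note: cells exposed to compound for four days; 0% = vehicle DMSO and 100% = cell killing by high DMSO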); settings: HDN33 neuroblastoma cells, stronger effect = higher value
# [16] = growth inhibition, single agents and combos, ICB984, cell-based, cisplatin or BGB combos, synergistic combos for chromothripsis tumors (AID 1671451; call rule not given here;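 note: cells exposed for 96 hours before readout; 0% = vehicle DMSO and 100% = killing by high DMSO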); settings: ICB984 medulloblastoma cells, drug combinations, stronger effect = higher value
# [17] = growth inhibition, single agents and combos, HTB85, cell-based, BGB or cisplatin IC20 combos, synergistic combos for chromothripsis tumors (AID 1671453; in the data active = inhibition above about 80%;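 note: cells exposed for 96 hours before readout; 0% = vehicle DMSO and 100% = high DMSO killing control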); settings: HTB85 osteosarcoma cells, drug combinations, stronger effect = higher value
# [18] = growth inhibition, MDA-MB-436, cell-based, BGB or cisplatin combos, synergistic combos for chromothripsis tumors (AID 1671458; call rule not given here;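 note: cells exposed for 96 hours; 0% = vehicle DMSO and 100% = killing by high DMSO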); settings: MDA-MB-436 breast carcinoma growth inhibition, drug combinations, stronger effect = higher value
# [19] = viability loss with induced miR-34 in A549 – imaging, A549 dox-inducible miR-34, nuclei and caspase counts, primary screen (AID 1347080;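 active = compounds whose cell count with miR-34 switched on is under 0.7 times the count with it off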); settings: A549 miR-34 inducible, Hoechst nuclei count, 48 h
# [20] = measured here: epithelial PC-3E GFP cell survival
# [21] = measured here: mesenchymal TEM4-18 mCherry cell survival
# [22] = MELAS cybrid survival, CellTiter-Glo 48 h, stronger effect = higher value
# [23] = Rieske KO mouse fibroblast survival, CellTiter-Glo 72 h
# [24] = stronger effect = lower value, cell number ratio, induced over uninduced
# [25] = measured here: relative caspase fold change +Dox/-Dox
# [26] = measured here: total cells with miR-34 induction, stronger effect = lower value
# [27] = measured here: total cells without miR-34 induction
# Sequence of NAD(+) hydrolase SARM1 (Homo sapiens) (Q6SZW1 whole entry, looked up): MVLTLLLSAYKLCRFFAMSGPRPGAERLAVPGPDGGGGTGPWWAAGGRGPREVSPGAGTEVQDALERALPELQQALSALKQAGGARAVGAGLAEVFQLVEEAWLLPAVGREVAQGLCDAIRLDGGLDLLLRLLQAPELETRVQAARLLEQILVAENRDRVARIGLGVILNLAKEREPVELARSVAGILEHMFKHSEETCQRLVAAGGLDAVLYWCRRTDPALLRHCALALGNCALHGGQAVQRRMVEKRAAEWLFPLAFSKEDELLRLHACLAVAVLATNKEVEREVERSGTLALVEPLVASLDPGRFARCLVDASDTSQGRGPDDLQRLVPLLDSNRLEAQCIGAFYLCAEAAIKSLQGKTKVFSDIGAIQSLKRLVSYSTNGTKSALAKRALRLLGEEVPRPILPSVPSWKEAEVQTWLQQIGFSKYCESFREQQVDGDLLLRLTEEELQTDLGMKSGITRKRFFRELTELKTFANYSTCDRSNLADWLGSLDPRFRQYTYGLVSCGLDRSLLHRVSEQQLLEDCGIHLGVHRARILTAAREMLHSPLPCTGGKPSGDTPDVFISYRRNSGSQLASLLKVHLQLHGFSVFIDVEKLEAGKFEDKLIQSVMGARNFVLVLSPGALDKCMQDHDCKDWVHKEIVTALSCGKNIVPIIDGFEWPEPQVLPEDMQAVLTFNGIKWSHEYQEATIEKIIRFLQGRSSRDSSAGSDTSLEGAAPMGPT
smiles,measurement,setting,value
N=C(N=C(N)N)N1CCOCC1,survival,[1],19.5 (inactive)
same,parasite load remaining,[2],19.9% (inactive) and 108% (inactive) and 72.1% (inactive)
same,viability,[2],51% and 98% and 255%
same,nuclear beta-catenin stimulation,[3]; at 10 µM,1.2% (inactive)
same,nuclear beta-catenin stimulation,"[3]; stimulation, at 2 µM",1.4%
same,insulin secretion stimulation,[4],-2.5% (inactive)
same,viability decrease,[5],-5.75% (inactive)
same,tube area decrease,[6],4.5% (inactive)
same,GLP1 secretion stimulation,[7],1.9% (inactive)
same,inhibition of viability,[8],14.6% (inactive)
same,viability decrease (inhibition),[9],34.4% (inactive)
same,viability decrease (inhibition),[10],4.15% (inactive)
same,red/green cell ratio (normalised),[11],0.95 (inactive)
same,normalised cell number,[11]; [20],0.9
same,normalised cell number,[11]; [21],0.86
same,z-score,[12]; [22],-0.354 (inactive) and -0.415 (inactive) and 0.363 (inactive)
same,z-score,[12]; [23],0.794 and 0.165 and 0.626
same,remaining NAD,[13],10 nM (inactive)
same,inhibition,"[14]; at 0.5 µM, stronger effect = higher value",0.66% (inactive)
same,inhibition,"[14]; measured here: combination with BGB IC20, at 0.005 µM",31.7%
same,inhibition,"[14]; measured here: combination with BGB IC40, at 0.005 µM",-13.4%
same,inhibition,"[14]; measured here: combination with BGB IC40, at 0.05 µM",-9.47%
same,inhibition,"[14]; measured here: combination with cisplatin, at 0.5 µM, stronger effect = higher value",66.2%
same,inhibition,"[14]; measured here: combination with cisplatin, at 5 µM, stronger effect = higher value",-1.14%
same,inhibition,"[15]; BGB combo, at 5 µM",12.3%
same,inhibition,[15]; at 0.5 µM,-2.43% (inactive)
same,inhibition,"[15]; cisplatin combo, at 5 µM",9.3%
same,inhibition,"[15]; measured here: with BGB IC20 combination, at 0.5 µM",-2.61%
same,inhibition,"[15]; measured here: with cisplatin IC20 combination, at 0.5 µM",-1.22%
same,inhibition,"[15]; single agent, at 5 µM",6.99%
same,inhibition,"[16]; BGB IC20 combo, at 0.005 µM",3.73%
same,inhibition,"[16]; BGB IC40 combo, at 0.005 µM",-7.45%
same,inhibition,"[16]; BGB IC40 combo, at 0.05 µM",-3.82%
same,inhibition,[16]; at 0.5 µM,-14.1% (inactive)
same,inhibition,"[16]; cisplatin combo, at 0.05 µM",-6.72%
same,inhibition,"[16]; cisplatin combo, at 0.5 µM",-17.9%
same,inhibition,"[16]; cisplatin combo, at 5 µM",-29%
same,inhibition,"[16]; measured here: 5 uM single agent, at 5 µM",-1.94%
same,inhibition,[17]; at 0.5 µM,-5.39% (inactive)
same,inhibition,"[17]; measured here: with BGB IC20, at 0.5 µM",1.31%
same,inhibition,"[17]; measured here: with BGB IC20, at 5 µM",-31%
same,inhibition,"[17]; measured here: with cisplatin IC20, at 0.5 µM",-27.9%
same,inhibition,"[17]; measured here: with cisplatin IC20, at 5 µM",-17.8%
same,inhibition,"[17]; single agent, at 5 µM",-7.35%
same,inhibition,[18]; at 0.5 µM,-3.31% (inactive)
same,inhibition,"[18]; measured here: BGB combination, at 0.5 µM",-4.36%
same,inhibition,"[18]; measured here: BGB combination, at 5 µM",-6.45%
same,inhibition,"[18]; measured here: cisplatin combination, at 0.5 µM",-3.15%
same,inhibition,"[18]; measured here: cisplatin combination, at 5 µM",-8.98%
O=[N+]([O-])c1ccc(O)c2ncccc12,nuclear beta-catenin stimulation,[3]; at 10 µM,45.6% (active)
same,nuclear beta-catenin stimulation,"[3]; stimulation, at 2 µM",1.9%
same,insulin secretion stimulation,[4],-1.1% (inactive)
same,viability decrease,[5],95.8% (active)
same,tube area decrease,[6],102% (active)
same,GLP1 secretion stimulation,[7],-11.4% (inactive)
same,inhibition of viability,[8],76.5% (active)
same,viability decrease (inhibition),[9],112% (active)
same,viability decrease (inhibition),[10],80.7% (active)
same,red/green cell ratio (normalised),[11],0.89 (inactive)
same,normalised cell number,[11]; [20],1.07
same,normalised cell number,[11]; [21],0.95
same,fold change,[19]; [24],0.979 (inactive)
same,fold change,[19]; [25],0.972
same,cell count,[19]; [26],2410
same,cell count,[19]; [27],2460
same,remaining NAD,[13],10 nM (inactive)
CC(C)(Oc1ccc(C2CC2(Cl)Cl)cc1)C(=O)O (stereo not drawn),survival,[1],3.17 (inactive)
same,parasite load remaining,[2],67% (inactive)
same,viability,[2],69.5%
same,nuclear beta-catenin stimulation,[3]; at 10 µM,-1.2% (inactive)
same,nuclear beta-catenin stimulation,"[3]; stimulation, at 2 µM",-1%
same,insulin secretion stimulation,[4],-1.6% (inactive)
same,viability decrease,[5],0.1% (inactive)
same,tube area decrease,[6],-3% (inactive)
same,GLP1 secretion stimulation,[7],1.4% (active)
same,inhibition of viability,[8],-3.5% (inactive)
same,viability decrease (inhibition),[9],-7.2% (inactive)
same,viability decrease (inhibition),[10],-11.1% (inactive)
same,red/green cell ratio (normalised),[11],1.11 (inactive)
same,normalised cell number,[11]; [20],1.15
same,normalised cell number,[11]; [21],1.28
same,fold change,[19]; [24],1.01 (inactive) and 0.95 (inactive) and 0.923 (inactive)
same,fold change,[19]; [25],2.14 and 0.705 and 0.604
same,cell count,[19]; [26],9720 and 9780 and 8880
same,cell count,[19]; [27],9650 and 10300 and 9610
same,z-score,[12]; [22],-0.289 (inactive) and 0.864 (inactive)
same,z-score,[12]; [23],-0.625 and 0.179
same,remaining NAD,[13],10 nM (inactive)
